Records with an inconclusive call do not appear. A call without a number means that no potency is given here. Values without a mark were called inactive. Activity calls are given as the source filed them. The call rests on the fitted dose curve; in most records, active means well fitted inhibition curve with a large enough effect; inconclusive means small, poorly fitted or top-dose-only effect; inactive means no such curve, though single readings can be large or run the other way. Where a SMILES comes first, the peptide text is derived from it. [ ]: non-standard residue; d: D form. ξ: configuration not given here. ξTyr(βOH) = NC(C(=O)O)C(O)c1ccc(O)cc1
Tested on: Zika virus NS2B-NS3 protease (unlinked complex)
Assay: Primary screen GU Rhodamine qHTS for Zika virus inhibitors: Unlinked NS2B-NS3 protease assay (AID 1347159); further: nearly all actives have a fitted effect of over 60% in size
Conditions: Recombinant ZIKV NS2B-NS3 protease, Rhodamine110 substrate fluorescence; series mostly up to 107 µM
In short: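 Unlinked NS2B/NS3, 25 nM; Rhod110 peptide, 1.5 microM; compounds, up to 114 microM. Reaction run 15 min at RT in 10 mM Tris-HCl pH 8.0, 0.01% Tween 20; kinetic fluorescence change fitted with a 4-parameter Hill model.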
Potency means the concentration at half of the fitted maximal effect.

SMILES | Potency | activity change, negative = inhibition
CC1CCC2(C)CCC3(C)C(=CCC4C5(C)CCC(O)C(C)(C(=O)O)C5CCC43C)C2C1C (stereo unspecified) | 8.91 µM (active) | –
c1ccc2c(Nc3nnc(-c4ccncc4)s3)cccc2c1 | inactive | –
CC(C)C(O)(CO)CCO[C@@H]1O[C@H](CO[C@H]2OC[C@](O)(CO)[C@H]2O)[C@@H](O)[C@H](O)[C@H]1O (stereo partly specified) | inactive | –
O=C(Cc1ccc(Cl)cc1)Nc1cnccc1C(=O)O | inactive | –
C[C@]12CCC[C@](C)(C(=O)O)C1[C@@H](O)[C@@H](O)C13CC(CCC12)C(CO)(O[C@@H]1O[C@H](CO)[C@@H](O)[C@H](O)[C@H]1O)C3 (stereo partly specified) | inactive | –
CC1(CO)CCCC2(C)C1C(OC(=O)c1ccccc1)CC1C(=O)OCC12O (stereo unspecified) | inactive | –
C[C@@H]1O[C@@H](O[C@H]2[C@H](OC(=O)[C@]34CCC(C)(C)C[C@H]3C3=CCC5[C@@]6(C)CC[C@H](O[C@@H]7O[C@H](CO[C@@H]8OC[C@H](O)[C@H](O)[C@H]8O[C@@H]8OC[C@@H](O)[C@H](O)[C@H]8O)[C@@H](O)[C@H](O)[C@H]7O)C(C)(C)C6CC[C@@]5(C)[C@]3(C)C[C@H]4O)O[C@H](CO)[C@@H](O)[C@@H]2O)[C@H](O[C@@H]2O[C@H](CO)[C@@H](O)[C@H](O)[C@H]2O)[C@H](O)[C@H]1O[C@@H]1OC[C@@H](O)[C@H](O[C@@H]2OC[C@@H](O)[C@H](O)[C@H]2O)[C@H]1O (stereo partly specified) | – | 2.96% [at 19.1 µM]
CC1=C(C)C(=O)OC(C(C)C2C(O)CC3C4C5OC5C5(O)CC(OC6OC(CO)C(OC7OC(C)C(O)C(O)C7O)C(O)C6O)CC(O)C5(C)C4CCC32C)C1 (stereo unspecified) | inactive | –
CC(C)C1NC(=O)CNC(=O)C2CCCN2C(=O)C(Cc2c[nH]c3ccccc23)NC(=O)CNC(=O)C(C(O)c2ccc(O)cc2)NC(=O)CNC1=O (stereo unspecified) (cyclo(G[ξTyr(βOH)]GWPGV); configuration not given here) | inactive | –
Cc1ccc(C)c(NC(=O)CNS(=O)(=O)c2ccc3[nH]c(=O)oc3c2)c1 | inactive | –
CC1(C)CC[C@]2(C(=O)O)CC[C@]3(C)C(=CCC4[C@@]5(C)CC[C@H](O[C@H]6O[C@H](C(=O)O)[C@@H](O)[C@H](O[C@@H]7O[C@H](CO)[C@H](O)[C@H](O)[C@H]7O)[C@H]6O)C(C)(C)C5CC[C@]43C)[C@@H]2C1 (stereo partly specified) | 8.91 µM (active) | –
CC(=O)NC(Cc1ccccc1)C(=O)NC(C(=O)O)C(C)C (stereo not drawn) (Ac-Phe-Val-OH; configuration not given here) | inactive | –
C=C1CCC2C(C)(C)CC(=O)CC2(C)C1CCC(C)CCO (stereo unspecified) | 20 µM (active) | –
C[C@@H]1C[C@@H](O)[C@@]23CO[C@]2(CO)CCC[C@@H]3[C@@]12C[C@@H](c1ccoc1)OC2=O | inactive | –
COc1ccc(NC(=O)c2ccc(-c3ccc(C(N)=O)cc3C)cc2)cc1N1CCN(C)CC1 | inactive | –
C=Cc1ccc(O[C@@H]2O[C@H](CO[C@@H]3O[C@@H](C)[C@H](O)[C@@H](O)[C@H]3O)[C@@H](O)[C@H](O)[C@H]2O)cc1 | inactive | –
CCC[C@H](N[C@@H](C)C(=O)N1[C@H](C(=O)O)C[C@@H]2CCCC[C@@H]21)C(=O)O | inactive | –
CC1OC(OC2C(OC3C(O[C@H]4CC[C@@]5(C)C(CC[C@]6(C)C5CC=C5C7CC(C)(C)CC(O)[C@]7(C)CC[C@]56C)C4(C)C)OC(C(=O)O)C(O)C3O)OCC(O)C2O)C(O)C(O)C1O (stereo partly specified) | 7.94 µM (active) | –
O=C(OCC(O)CO[C@@H]1O[C@H](C(=O)O)[C@@H](O)[C@H](O)[C@H]1O)c1ccccc1 (stereo partly specified) | inactive | –
CC1CCC23COC(=O)C2=CC(O)CC3C1(C)CCc1ccoc1 (stereo unspecified) | inactive | –
CCCCS(=O)(=O)NC(Cc1ccc(OCCCCC2CCNCC2)cc1)C(=O)O (stereo unspecified) | inactive | –
CC1(C(=O)O)CCCC2(C)C3CC4C5CC3(CCC12)CC45C (stereo unspecified) | 10 µM (active) | –
COc1cc(/C=C/C(=O)O[C@@H]2C[C@@](O)(C(=O)O)C[C@@H](O)[C@@H]2O)ccc1O | inactive | –
C[C@]1(OC(=O)/C=C/c2ccccc2)C[C@@H](O)[C@]2(O)C=CO[C@@H](O[C@@H]3O[C@H](CO)[C@@H](O)[C@H](O)[C@H]3O)[C@@H]21 | inactive | –
Cc1cc(O[C@@H]2O[C@H](COC(=O)CC(=O)O)[C@@H](O)[C@H](O)[C@H]2O)c(C(C)C)cc1O | inactive | –
C[C@@H]1O[C@@H](O[C@H]2[C@H](O[C@H]3[C@H](O[C@H]4CC[C@@]5(C)C(CC[C@]6(C)C5CC=C5[C@@H]7CC(C)(C)C[C@@H](O)[C@]7(C)CC[C@]56C)[C@@]4(C)CO)O[C@H](C(=O)O)[C@@H](O)[C@@H]3O)O[C@H](C(=O)O)[C@H](O)[C@@H]2O)[C@H](O)[C@H](O)[C@H]1O (stereo partly specified) | inactive | –
